The list is not random: actives were taken first. Their share in the collection is about 5.9%.
KB-3-1 cytotox – qHTS assay for MDR1-selective chemotherapeutics: Primary screen using the parental adenocarcinoma cell KB-3-1; KB-3-1 viability, CellTiter-Glo ATP luminescence, 72 h; hit rate 1.4% among 400,000; Potency, µM (series often up to 46.1 µM), hits mostly cytotoxic; AID 1347075, 2019; further: nearly all actives have a fitted effect of over 60% in size
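72 h, 37 °C compound treatment of KB-3-1 parental cells; CellTiter-Glo added, 10 min, luminescence read. Data corrected against DMSO-only plates and normalized before curve fitting.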
KB-V1 cytotox – qHTS assay for MDR1-selective chemotherapeutics: Primary screen using the drug-selected MDR subline cells KB-V1 | hit rate 3.4% among 400,000 | AID 1347076, 2019 | Potency, µM (top dose mostly 46.1 µM), usual class: cytotoxic | KB-V1 MDR cells viability, CellTiter-Glo, 72 h; further: nearly all actives have a fitted effect of over 60% in size
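In this primary screen, KB-V1 cells overexpressing P-gp are incubated with library compounds (lowest to highest concentration) for 72 h at 37 degrees C before a luminescent ATP viability read.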
ATXN2 expr inh – Primary qHTS for Inhibitors of ATXN expression; AID 1745845, 2022; Potency, µM (highest dose often 57 µM), actives largely listed as inhibitors; hit rate 0.72% among 360,000; HEK-293 ATXN2-luciferase reporter, luminescence, 24 h; further: nearly all actives have a fitted effect of over 55% in size
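ATXN2-luciferase reporter cells (luciferase flanked by upstream and downstream ATXN2 gene portions) were treated 24 h at 37 °C with compounds at up to 57 uM. SteadyGlo luminescence gave expression; GF-AFC fluorescence gave viability.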
TGFb inhibitor – qHTS for Inhibitors of TGF-b; HepG2 CAGA-GFP TGF-b/SMAD3 reporter, GFP fluorescence, 18 h; TGF-beta stimulated, 500 pg/mL final; Potency, µM (series often up to 46.1 µM), actives largely listed as inhibitors; hit rate 1.2% among 410,000; further: nearly all actives have a fitted effect of over 65% in size
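HEPG2 CAGA-GFP, 1000 cells/well; 2 h settle, 37 C; cpd via pin tool; TGF-b 500 pg/mL final; 18 h, 37 C; GFP imaging ex488/em500-530; %Activity normalised to -TGF-b and +DMSO controls; CRC fit, curve class.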
ATXN viability – Viability Counterscreen for Primary qHTS for Inhibitors of ATXN expression; S2 cells (HEK-293 line with an ATXN2-luciferase reporter) viability, CellTiter-Fluor protease fluorescence, 24 h; Potency, µM (highest dose often 56.7 µM), most hits filed as cytotoxic; hit rate 0.49% among 400,000; AID 651635, 2014; further: nearly all actives have a fitted effect of over 40% in size
HepG2 tox – qHTS for Inhibitors of TGF-b: Cytotox Counterscreen. HepG2 CAGA-GFP viability, ATP luminescence, 18 h. Potency, µM (top dose mostly 46.1 µM), actives largely listed as cytotoxic. hit rate 0.76% among 410,000. AID 588856, 2011
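HepG2 CAGA-GFP cells (1000/well, DMEM with 1% FBS) received compound, then TGF-beta at 500 pg/mL final, and were incubated 18 hours at 37 degrees C. Viability was read by CellTiter-Glo luminescence. Media-only wells were set as complete cell-killing and DMSO as no toxicity.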
A number is an active result; ! = not confirmed by another sample. The call rests on the fitted dose curve; in most records, active means well fitted curve in the direction sought with a large enough effect; inconclusive means small, poorly fitted or top-dose-only effect, or another doubt; inactive means no such curve, though single readings can be large; an effect the other way counts as inactive or inconclusive.

For CC1=CC(C)(C)Nc2ccc(OC(=O)c3ccco3)cc21 the results were KB-3-1 cytotox inactive, KB-V1 cytotox inactive, ATXN2 expr inh 31.6µM, TGFb inhibitor inactive, ATXN viability inconclusive and HepG2 tox inactive.
Cc1cccc2nc3ccccc3cc12 was read as KB-3-1 cytotox inactive, KB-V1 cytotox inactive, ATXN2 expr inh inactive, TGFb inhibitor inactive, ATXN viability inactive and HepG2 tox inactive.
For O=C(NCc1ccccc1)c1cc(C2CCCN(S(=O)(=O)c3ccccc3)C2)on1 (stereo not drawn) the results were KB-3-1 cytotox inactive, KB-V1 cytotox inactive, ATXN2 expr inh inactive, TGFb inhibitor inactive, ATXN viability inactive and HepG2 tox inactive.
For CC(C)NC(=O)C1(C)CN(S(C)(=O)=O)CC(=O)N1C1CC1 (stereo not drawn) the results were KB-3-1 cytotox inactive and KB-V1 cytotox inactive.
O=C(C=Cc1c(C(=O)O)[nH]c2cc(Cl)cc(Cl)c12)Nc1ccccc1 was read as ATXN2 expr inh inactive.
For Cc1cccc(Nc2nc(-c3c(C)nc4ccccn34)cs2)c1 the results were KB-3-1 cytotox inconclusive, KB-V1 cytotox 7.3µM, ATXN2 expr inh inconclusive, TGFb inhibitor inconclusive, ATXN viability inconclusive and HepG2 tox inactive.
For CCOC(=O)[C@@H]1[C@H]2COc3ccc(Br)cc3[C@@H]2N2C(=O)N(c3ccc(Br)cc3)C(=O)[C@]12C the results were KB-3-1 cytotox inactive, KB-V1 cytotox inactive, ATXN2 expr inh inactive, TGFb inhibitor 7.1µM, ATXN viability inactive and HepG2 tox inactive.
`COC(=O)[C@]12CCCCC=C1N(Cc1cccc3ccccc13)C(=O)[C@H](CC(=O)NCc1cccc(C(F)(F)F)c1)C2` gave KB-3-1 cytotox inconclusive, KB-V1 cytotox 9.2µM, ATXN2 expr inh inconclusive and ATXN viability inconclusive.
`CC(C)(C)CC(=O)Nc1cc(S(=O)(=O)N2CCCCCC2)ccc1Cl` gave KB-3-1 cytotox inactive, KB-V1 cytotox 18.4µM, ATXN2 expr inh inactive, TGFb inhibitor inactive, ATXN viability inactive and HepG2 tox inactive.
`CCN(Cc1ccccc1)S(=O)(=O)c1nc2nc(C)c(C)c(C)n2n1` gave KB-3-1 cytotox inactive, KB-V1 cytotox 18µM, ATXN2 expr inh inactive, TGFb inhibitor inactive, ATXN viability inactive and HepG2 tox inactive.
Screening Cc1ccc(S(=O)(=O)n2cc(-c3ccccc3)c3ccccc32)cc1 returned KB-3-1 cytotox 2.31µM, KB-V1 cytotox 1.3µM, ATXN2 expr inh inactive, TGFb inhibitor inconclusive, ATXN viability inconclusive and HepG2 tox inactive.
Cc1ccc(C(C)C)c(OCC(=O)Nc2cccc(-c3nc4ncccc4o3)c2)c1 was read as KB-3-1 cytotox inactive, KB-V1 cytotox inconclusive, ATXN2 expr inh inconclusive, TGFb inhibitor inactive, ATXN viability 20µM and HepG2 tox inactive.
Screening CCn1cc(/C=C/c2cc[n+](C)cc2)c2ccccc21 returned KB-3-1 cytotox inactive, KB-V1 cytotox inactive, TGFb inhibitor inactive, ATXN viability inactive and HepG2 tox inactive.
For COc1ccc2[nH]c(=O)c(C(c3nnnn3C3CCCC3)N(C)C3CCCCC3)cc2c1 (stereo not drawn) the results were KB-3-1 cytotox inactive, KB-V1 cytotox 5.17µM, ATXN2 expr inh inactive, TGFb inhibitor inactive, ATXN viability inactive and HepG2 tox inactive.
`O=c1oc2ccccc2c(N2CCCCC2)c1CN1CCCCC1` gave KB-3-1 cytotox inactive, KB-V1 cytotox inactive, ATXN2 expr inh inactive, TGFb inhibitor inactive, ATXN viability inactive and HepG2 tox inactive.
For Cc1ccc(-c2nc(Cn3c(SCc4ccc(F)cc4)nc4cccnc43)c(C)o2)cc1 the results were TGFb inhibitor inactive and HepG2 tox inactive.
For COc1ccc(Nc2cnn(-c3nc4ccccc4s3)c(=O)c2Cl)cc1 the results were KB-3-1 cytotox inconclusive, KB-V1 cytotox 21µM, ATXN2 expr inh inactive, TGFb inhibitor inconclusive and HepG2 tox inactive.
For COc1ccc(NC(=O)c2ccco2)cc1NC(=O)c1cccs1 the results were KB-3-1 cytotox inactive, KB-V1 cytotox 8.2µM, ATXN2 expr inh inactive, TGFb inhibitor inactive, ATXN viability inactive and HepG2 tox inactive.
COC(=O)c1scc(-c2ccc(C)cc2)c1S(=O)(=O)Nc1cc(Cl)ccc1C was read as KB-3-1 cytotox inactive, KB-V1 cytotox inactive, ATXN2 expr inh inactive, TGFb inhibitor inconclusive, ATXN viability inactive and HepG2 tox inactive.
COc1ccc(-n2c(-c3ccc(Br)cc3)c[n+]3c2CCc2ccccc2-3)cc1 was read as KB-3-1 cytotox 2.6µM, KB-V1 cytotox inactive, ATXN2 expr inh inconclusive, TGFb inhibitor inconclusive, ATXN viability inactive and HepG2 tox inactive.
Screening O=C1CCCc2c1cc(-c1ccccc1)n2-c1ccccc1 returned KB-3-1 cytotox 16µM, KB-V1 cytotox 12µM, ATXN2 expr inh inactive, TGFb inhibitor inactive, ATXN viability inactive and HepG2 tox inactive.
Cc1nnc2c3ccccc3c(-c3cccc4ccccc34)nn12 was read as KB-3-1 cytotox inactive, KB-V1 cytotox 12µM, ATXN2 expr inh inactive, TGFb inhibitor inactive, ATXN viability inconclusive and HepG2 tox inactive.
For Cc1cccc(-c2nc3c4ccccc4nc(N4CCN(c5ccc(F)cc5)CC4)n3n2)c1 the results were TGFb inhibitor inactive and HepG2 tox inactive.
Screening CCOC(=O)c1[nH]c(C)c(C(=O)OCC(=O)NC(C)c2ccc(F)cc2)c1C (stereo not drawn) returned KB-3-1 cytotox 1.84µM, KB-V1 cytotox inactive, TGFb inhibitor inactive, ATXN viability inactive and HepG2 tox inactive.
For Cc1c(C(=O)N/N=C/c2ccc(-c3ccccc3[N+](=O)[O-])o2)sc(N)c1C#N the results were KB-3-1 cytotox inactive, KB-V1 cytotox inactive, ATXN2 expr inh inactive, TGFb inhibitor 5µM, ATXN viability inactive and HepG2 tox inactive.
For CCn1c(COc2ccc(=O)n(-c3ccccc3)n2)nnc1SCc1ccccc1 the results were KB-3-1 cytotox inactive, KB-V1 cytotox inactive, ATXN2 expr inh inactive, TGFb inhibitor inconclusive, ATXN viability inactive and HepG2 tox inactive.
For CCOc1nc(NC(=O)NS(=O)(=O)Oc2cccc(Cl)c2)nc(-c2ccccc2)n1 the results were KB-3-1 cytotox 0.0016µM!, KB-V1 cytotox inactive, ATXN2 expr inh inactive, TGFb inhibitor inactive, ATXN viability inactive and HepG2 tox inactive.
COc1ccc(Cn2ccc3nc(C)c(C(=O)N4CCN(c5ccc(OC)cc5)CC4)cc3c2=O)cc1 was read as KB-3-1 cytotox inactive, KB-V1 cytotox inactive, ATXN2 expr inh inactive, TGFb inhibitor inconclusive, ATXN viability inactive and HepG2 tox inactive.
`Cc1ccc(Nc2nc(=O)c3cc([N+](=O)[O-])ccc3s2)cc1` gave KB-3-1 cytotox inactive, KB-V1 cytotox inactive, TGFb inhibitor inactive, ATXN viability inactive and HepG2 tox inactive.
